Results published in the supplement of paper PMC6555819.

Key:
Assay in all cases: PBM binding z-score (relative to random genomic background probes); higher = stronger binding; sequences stand for … in GC…GCGATTGACAGCGTAGAATGAAGG
[1] = system: FXR:RXRa (NR concentration 270 nM, RXRa partner concentration 90 nM)
Method in brief: (§1)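 Regression normalization was applied to scanned fluorescence from custom Agilent 4×180K protein-binding microarrays. Before scanning, arrays were incubated 1 h with ligand-free nuclear receptor dimers, and binding was detected with antibodies against each partner (one per run). Binding z-scores use the random background probes as reference.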

[2] = system: LXRa:RXRa (NR concentration 270 nM, RXRa partner concentration 90 nM)
Method in brief: as §1

[3] = system: LXRa homodimer (NR concentration 270 nM)
Method in brief: as §1

[4] = system: LXRb:RXRa (NR concentration 270 nM, RXRa partner concentration 90 nM)
Method in brief: as §1

[5] = system: LXRb homodimer (NR concentration 270 nM)
Method in brief: as §1

[6] = system: PPARa:RXRa (NR concentration 270 nM, RXRa partner concentration 90 nM)
Method in brief: as §1

[7] = system: PPARg:RXRa (NR concentration 180 nM, RXRa partner concentration 90 nM)
Method in brief: as §1

[8] = system: PPARg:RXRa 270nM:90nM, anti-RXR (NR concentration 270 nM, RXRa partner concentration 90 nM)
Method in brief: as §1

[9] = system: PPARg:RXRa 30nM:10nM, anti-RXR (NR concentration 30 nM, RXRa partner concentration 10 nM)
Method in brief: as §1

[10] = system: PPARg:RXRa 90nM:30nM, anti-RXR (NR concentration 90 nM, RXRa partner concentration 30 nM)
Method in brief: as §1

[11] = system: PPARg:RXRa DBDmut IVT, anti-RXR (DBD mutation: RXRa K156A/R161A, NR concentration 270 nM, RXRa partner concentration 90 nM)
Method in brief: as §1

[12] = system: PPARg:RXRa IVT, anti-PPARg (NR concentration 270 nM, RXRa partner concentration 90 nM)
Method in brief: as §1

[13] = system: PPARg DBDmut:RXRa IVT, anti-PPARg (DBD mutation: PPARg1 K132A/R137A, NR concentration 270 nM, RXRa partner concentration 90 nM)
Method in brief: as §1

[14] = system: PPARg DBDmut IVT, anti-PPARg (DBD mutation: PPARg1 K132A/R137A, NR concentration 270 nM)
Method in brief: as §1

[15] = system: PPARg homodimer (NR concentration 180 nM)
Method in brief: as §1

[16] = system: PXR:RXRa (NR concentration 270 nM, RXRa partner concentration 90 nM)
Method in brief: as §1

[17] = system: PXR homodimer (NR concentration 270 nM)
Method in brief: as §1

[18] = system: RARa:RXR (NR concentration 270 nM, RXRa partner concentration 90 nM)
Method in brief: as §1

[19] = system: RARa homodimer (NR concentration 270 nM)
Method in brief: as §1

[20] = system: RARb:RXRa (NR concentration 270 nM, RXRa partner concentration 90 nM)
Method in brief: as §1

## CAAACTAGGTCACCGGAAGATCAAAGTCCGCATG
[1]
  PBM binding z-score: 4.71
[2]
  PBM binding z-score: 3.6
[3]
  PBM binding z-score: 0.641
[4]
  PBM binding z-score: 2.62
[5]
  PBM binding z-score: 0.598
[6]
  PBM binding z-score: 5.66
[7]
  PBM binding z-score: 9.41
[8]
  PBM binding z-score: 7.49
[9]
  PBM binding z-score: 5.48
[10]
  PBM binding z-score: 7.48
[11]
  PBM binding z-score: 8.57
[12]
  PBM binding z-score: 9.02
[13]
  PBM binding z-score: 7.41
[14]
  PBM binding z-score: 5.5
[15]
  PBM binding z-score: 6.16
[16]
  PBM binding z-score: 2.27
[17]
  PBM binding z-score: 0.35
[18]
  PBM binding z-score: 3.33
[19]
  PBM binding z-score: 1.83
[20]
  PBM binding z-score: 4.28

## ACTTACGGGTCAAAGAGGTTATAGCACGCGTATA
[1]
  PBM binding z-score: 6.96
[2]
  PBM binding z-score: 5.48
[3]
  PBM binding z-score: 1.34
[4]
  PBM binding z-score: 4.61
[5]
  PBM binding z-score: 0.72
[6]
  PBM binding z-score: 5.71
[7]
  PBM binding z-score: 5.28
[8]
  PBM binding z-score: 5.31
[9]
  PBM binding z-score: 2.31
[10]
  PBM binding z-score: 4.28
[11]
  PBM binding z-score: 3.17
[12]
  PBM binding z-score: 3.85
[13]
  PBM binding z-score: 1.03
[14]
  PBM binding z-score: 1.26
[15]
  PBM binding z-score: 3.6
[16]
  PBM binding z-score: 4.91
[17]
  PBM binding z-score: 2.73
[18]
  PBM binding z-score: 4.84
[19]
  PBM binding z-score: 1.4
[20]
  PBM binding z-score: 3.99

## CCGACTGGGGCAGAAAGGTGACCATACCATCCGG
[1]
  PBM binding z-score: -0.198
[2]
  PBM binding z-score: -0.194
[3]
  PBM binding z-score: -0.391
[4]
  PBM binding z-score: -0.267
[5]
  PBM binding z-score: -1.39
[6]
  PBM binding z-score: 0.838
[7]
  PBM binding z-score: 1.34
[8]
  PBM binding z-score: 1.98
[9]
  PBM binding z-score: -0.273
[10]
  PBM binding z-score: 1.32
[11]
  PBM binding z-score: 1.97
[12]
  PBM binding z-score: 2.21
[13]
  PBM binding z-score: -0.413
[14]
  PBM binding z-score: -1.14
[15]
  PBM binding z-score: 0.473
[16]
  PBM binding z-score: -0.192
[17]
  PBM binding z-score: -0.34
[18]
  PBM binding z-score: 0.197
[19]
  PBM binding z-score: -0.0337
[20]
  PBM binding z-score: 1.19

## TCATATAGGCAAATGCTAGGTGAAAGTCCGATCT
[1]
  PBM binding z-score: 0.729
[2]
  PBM binding z-score: 0.526
[3]
  PBM binding z-score: -0.00307
[4]
  PBM binding z-score: 0.0683
[5]
  PBM binding z-score: -0.278
[6]
  PBM binding z-score: 0.735
[7]
  PBM binding z-score: 0.411
[8]
  PBM binding z-score: 1.55
[9]
  PBM binding z-score: 3.12
[10]
  PBM binding z-score: 2.14
[11]
  PBM binding z-score: 2.29
[12]
  PBM binding z-score: 0.809
[13]
  PBM binding z-score: 0.452
[14]
  PBM binding z-score: 0.623
[15]
  PBM binding z-score: 0.286
[16]
  PBM binding z-score: 0.34
[17]
  PBM binding z-score: 0.108
[18]
  PBM binding z-score: 0.528
[19]
  PBM binding z-score: 0.507
[20]
  PBM binding z-score: 0.0925

## ATCTATAGGTAACAAGTTCAGTGAAAGAGAGGAC
[1]
  PBM binding z-score: 0.766
[2]
  PBM binding z-score: 1.11
[3]
  PBM binding z-score: 0.709
[4]
  PBM binding z-score: 0.927
[5]
  PBM binding z-score: 0.629
[6]
  PBM binding z-score: 1.64
[7]
  PBM binding z-score: 1.46
[8]
  PBM binding z-score: 1.66
[9]
  PBM binding z-score: 0.781
[10]
  PBM binding z-score: 1.46
[11]
  PBM binding z-score: 2.14
[12]
  PBM binding z-score: 1.83
[13]
  PBM binding z-score: 1.5
[14]
  PBM binding z-score: 1.51
[15]
  PBM binding z-score: 1.15
[16]
  PBM binding z-score: 1.72
[17]
  PBM binding z-score: 1.68
[18]
  PBM binding z-score: 1.74
[19]
  PBM binding z-score: 1.48
[20]
  PBM binding z-score: 1.72

## CGTCCAAGATCAGAGAGGTCAGTGAATGCCGAGT
[1]
  PBM binding z-score: 1.64
[2]
  PBM binding z-score: 2
[3]
  PBM binding z-score: 1.44
[4]
  PBM binding z-score: 1.92
[5]
  PBM binding z-score: 0.00137
[6]
  PBM binding z-score: 2.52
[7]
  PBM binding z-score: 0.376
[8]
  PBM binding z-score: 0.581
[9]
  PBM binding z-score: 0.00146
[10]
  PBM binding z-score: 0.0792
[11]
  PBM binding z-score: 0.179
[12]
  PBM binding z-score: 0.0749
[13]
  PBM binding z-score: -0.351
[14]
  PBM binding z-score: -0.769
[15]
  PBM binding z-score: 2.69
[16]
  PBM binding z-score: 3.22
[17]
  PBM binding z-score: 2.06
[18]
  PBM binding z-score: 3.09
[19]
  PBM binding z-score: 1.49
[20]
  PBM binding z-score: 2.95

## TCTATTAGTTGATGAGGGCAACCGAAACAGCGGA
[1]
  PBM binding z-score: 0.667
[2]
  PBM binding z-score: 0.683
[3]
  PBM binding z-score: 0.18
[4]
  PBM binding z-score: 0.607
[5]
  PBM binding z-score: 0.412
[6]
  PBM binding z-score: 1.07
[7]
  PBM binding z-score: 0.347
[8]
  PBM binding z-score: 2
[9]
  PBM binding z-score: 3.62
[10]
  PBM binding z-score: 2.83
[11]
  PBM binding z-score: 2.06
[12]
  PBM binding z-score: 0.967
[13]
  PBM binding z-score: 0.312
[14]
  PBM binding z-score: 0.843
[15]
  PBM binding z-score: 1
[16]
  PBM binding z-score: 0.877
[17]
  PBM binding z-score: 0.351
[18]
  PBM binding z-score: 0.981
[19]
  PBM binding z-score: 0.755
[20]
  PBM binding z-score: 1.41
